B2AR arrestin – beta2AR (human) beta-arrestin recruitment activity. P07550. beta-arrestin recruitment to beta2AR, cell-based reporter. Potency, µM (top dose mostly 46.1 µM), without a hit: at the top dose activation, actives largely listed as activators. 330,000 tested, 0.02% active. AID 492947;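 further: potency means the concentration at half of the fitted maximal effect; 0% = DMSO controls and full agonism = EC100 isoproterenol or metaproterenol; nearly all actives have a fitted effect of over 65% in size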
RGS4 inh – inhibitors of human regulator of G protein signaling 4; P49798; Transcreener GDP fluorescence polarization, RGS4-accelerated GTP hydrolysis; Potency, µM (titrated, usually from 114 µM), inactives show at the highest dose activity change, negative = inhibition, hits mostly inhibitors; 390,000 tested, 0.039% active; further: potency means the concentration at half of the fitted maximal effect; on the % scale 0 is the no-effect control and ±100 the full control effect; nearly all actives have a fitted effect of over 75% in size
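MLSMR compounds (23 nl, pin-transferred) preincubated 10 min at room temperature with a 500nM (2x) first reagent, then RGS4 at 900nM (2x) plus Transcreener GDP mix added; fluorescence polarization (620/688 nm) read before and after 90 min at 30 °C.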
DRD3 agonist – agonists of human D3 dopamine receptor | 410,000 tested, 0.58% active | AID 652048 | D3R DiscoveRx beta-arrestin cells, luminescence, 90 min | P35462 | max activation, %; in the data active means max activation above about 30%; further: 0% is about no effect
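Agonist-mode cell screen: cells plated at 1500/well and incubated overnight at 37 °C, then exposed to library compounds for 90 min at 37 °C. Detection reagent was added for 30–60 min at room temperature, and luminescence was read.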
D3 antag – D3 dopamine receptor (human) antagonism | P35462 | D3R cells, DiscoveRx beta-arrestin luminescence, antagonist mode; active compounds read low | max response, negative = inhibition, % | 360,000 tested, 2.5% active | AID 652054; in the data active means max response below about -50%; inconclusive means no clear call, values can overlap the other calls; further: on the % scale 0 is the no-effect control and ±100 the full control effect
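Cells expressing the human receptor were seeded at 1500 cells/well, incubated overnight at 37 degrees C in 5% CO2, then exposed to library compounds with dopamine controls for 90 minutes at 37 degrees C before luminescent detection.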
BRCA1 expr up – activators of BRCA1 expression | Potency, µM (top dose mostly 46.1 µM), for inactives: top-dose activation, usual class: activators | 380,000 tested, 1.1% active | AID 624202 | MCF7-BRCA1-FFLuc reporter, luminescence, 48 h; response scale: scaled: vehicle 0%, 10 µM genistein 100%; further: potency means the concentration at half of the fitted maximal effect; nearly all actives have a fitted effect of over 80% in size
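Cells: MCF7-BRCA1-FFLuc, 2000/well. Exposure: 48 h, 37 °C, 5% CO2. Read: luminescence, 15 min post-substrate. Controls: genistein 10 microM (maximal activation), DMSO (neutral).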
PTHR1 agonist – PTHR1 (human) receptor agonism; Potency, µM (doses to about 115 µM), without a hit: at the highest dose activation, usual class: activators; 410,000 tested, 0.075% active; HEK293 GP2 PTHR1 cells, GloSensor cAMP luminescence, 1 h; further: potency means the concentration at half of the fitted maximal effect; nearly all actives have a fitted effect of over 55% in size
Target sequence (Q03431 whole entry, looked up): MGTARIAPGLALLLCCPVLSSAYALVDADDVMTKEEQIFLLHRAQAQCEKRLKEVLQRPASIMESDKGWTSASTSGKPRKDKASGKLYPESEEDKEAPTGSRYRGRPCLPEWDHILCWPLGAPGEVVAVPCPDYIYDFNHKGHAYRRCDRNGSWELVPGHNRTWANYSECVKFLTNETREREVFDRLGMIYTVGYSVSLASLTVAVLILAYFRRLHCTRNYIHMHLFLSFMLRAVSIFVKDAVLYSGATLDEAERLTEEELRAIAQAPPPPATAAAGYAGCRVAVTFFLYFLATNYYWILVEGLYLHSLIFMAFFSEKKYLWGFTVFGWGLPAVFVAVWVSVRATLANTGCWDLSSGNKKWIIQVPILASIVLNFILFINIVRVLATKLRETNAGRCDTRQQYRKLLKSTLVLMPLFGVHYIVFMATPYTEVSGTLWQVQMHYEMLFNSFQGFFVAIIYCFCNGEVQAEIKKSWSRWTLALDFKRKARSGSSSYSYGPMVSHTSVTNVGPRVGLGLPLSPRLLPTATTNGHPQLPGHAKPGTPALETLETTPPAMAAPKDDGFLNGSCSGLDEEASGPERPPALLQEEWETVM
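HEK-293-derived GP2 cells expressing PTHR1 and a GloSensor cAMP reporter, 3,000/well, plated overnight, given luciferin plus IBMX (each 0.5 mM as added) for 1 h at 37 °C, then compound for 1 h at 37 °C. Luminescence was read after 15 min at room temperature.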
* = called active by the depositor; i = inactive; ? = inconclusive; / = no result given; [ ] = remark or other dose. Compounds with a hit are over-represented: about 3.7% of the library has one in this group of screens. Unless noted, the call rests on the fitted dose curve; in most records, active means well fitted curve in the direction sought with a large enough effect; inconclusive means small, poorly fitted or top-dose-only effect, or another doubt; inactive means no such curve, though single readings can be large; an effect the other way counts as inactive or inconclusive.

SMILES	B2AR arrestin	RGS4 inh	DRD3 agonist	D3 antag	BRCA1 expr up	PTHR1 agonist
CC(O)(c1cccc(F)c1)c1nc(-c2ccccc2)cs1 (stereo unspecified)	/	/	-12	-89*	0%	-4%
NC(=S)N/N=C/c1ccc(C23CC4CC(CC(C4)C2)C3)cc1	?	1%[56.9 µM]	-28	-89*	-65%	-22%
O=C(COC(=O)CCC(=O)c1ccc(F)cc1)Nc1ccc2[nH]c(=O)[nH]c2c1	0%	-22%	3	27	-19%	i
CCc1nc2c(OCCC3CCCCC3)cccn2c1N(C)C(=O)c1ccccc1F	/	/	-19	-57*	-54%	-1%
COc1cccc(-c2cnc(C(O)c3c(C)cccc3C)[nH]2)c1 (stereo unspecified)	/	/	4	4	0%	i
COc1ccc(-c2c(-c3ccsc3)oc(=O)c3cc(OC)c(OC)cc23)cc1	0%	16%	39*	61	0%	i
COc1ccc(-c2noc(CCC(=O)N3CCN(c4cccc(F)c4)CC3)n2)cc1	0%	5%	34*	100	11%	-43%
COc1ccc(C)c2sc(=NC(=O)c3ccc(C(C)=O)cc3)n(C)c12	0%	2%	3	19	0.79µM*	-23%
COc1ccc(O)c(/C=N/N2CCCCC2)c1	0%	-4%[56.9 µM]	-3	1	10µM*	-25%
CCC(=O)N1CCc2cc(S(=O)(=O)N3CCN(c4cc(C)ccc4C)CC3)ccc21	-1%	10%	-4	2	-17%	?
O=C(Nc1ccc2c(c1)OCO2)Nc1ccc2c(c1)OCO2	0%	-3%	-17	-22	?	-1%
Cc1ccccc1C(OCCN(C)C)c1ccccc1 (stereo unspecified)	/	?	/	-53*	0%	-24%
O=C1C=C(c2ccc3c(c2)OCO3)C[C@@H](c2ccc(Cl)cc2)C1	0%	7%	-3	?	0%	i
CC(C)Nc1ccc(C(CC(N)=O)NC(=O)c2ccc(Br)cc2)cc1[N+](=O)[O-] (stereo unspecified)	0%	-8%	-12	1	-34%	-4%
CCN(CC)S(=O)(=O)c1ccc(N2CCCC2)c(NC(=O)C2=NN(c3ccccc3)C(=O)CC2)c1	0%	-2%	6	-9	-23%	10%
Cc1ccn2c(Cc3ccccc3)c(-c3ccccc3)nc2c1	/	/	-6	-17	13µM*	-4%
O=C(c1ccco1)N1CCN(CC(O)COc2ccc(Br)cc2)CC1 (stereo unspecified)	0%	-36%	35*	-6	-7%	-15%
O=C(Oc1ccccc1)c1cccc2cccnc12	9%	-8%	-6	-54*	-32%	i
CN(Cc1nc2ccccc2c(=O)[nH]1)C(=O)c1cccc(S(=O)(=O)N2CCc3ccccc32)c1	-1%	-16%	-6	33	-21%	-31%
Cc1cc(C)n(-c2ccc(C(=O)Nc3nnc(C)s3)cc2)n1	6%	2%	-3	1	19%	-4%[57.5 µM]
CCOc1ccc(CN2CCCC(CO)(Cc3ccc(F)cc3)C2)cc1 (stereo unspecified)	0%	-23%	-19	-20	1%	i
Cc1[nH]c2ccc(Br)cc2c(=O)c1CN1CCOCC1	-1%	30%	0	-70*	-40%	-25%[57.5 µM]
CCOc1ccc(NC(=O)NCCN2CCN(c3cccc(C)c3C)CC2)cc1	0%	-7%	63*	-59*	-19%	-12%
CC(=O)NC(=O)COC(=O)/C=C/c1c(C)nn(Cc2c(Cl)cccc2Cl)c1Cl	4%	-1%	2	-56*	7%	-57%[57.5 µM]
CCN1C[C@@H]2[C@@H]3C(=O)N(C)C(=O)[C@@H]3[C@](CC)(C1=O)N2C(=O)c1ccc(F)cc1	/	9%	6	24	1%	i
SMILES	B2AR arrestin	RGS4 inh	DRD3 agonist	D3 antag	BRCA1 expr up	PTHR1 agonist
O=C(O)CCc1ccc(-c2ccccc2)n1-c1cccc(C(=O)O)c1	1%	-12%	-2	-14	13µM*	i
COc1ccc(NC(=O)CN2CCC(n3c(C)nc4cc(F)ccc43)CC2)c(OC)c1	0%	7%	132*	-6	-14%	-36%[57.5 µM]
CN(C)C(=O)CCc1ccc2c3c([nH]c2c1)[C@]1(CCC2CCCC2)[C@@H](C(=O)N2CCOCC2)C[C@H](CC(=O)NCCC2=CCCCC2)C(=O)N1CC3	0%	-1%	-12	34	-16%	-1%
c1ccc(CSc2ccc(-c3cccs3)nn2)cc1	0%	-27%	-16	-23	?	-35%
Cc1cccc(N=C2NC(=O)/C(=C/c3cccn3C)S2)c1	3%	17%	-11	-26	-25%	-17%
Cc1cc(C)nc(-n2nc(C)cc2NC(=O)c2cccc(S(=O)(=O)N3CCCCC3)c2)n1	3%	/	/	/	/	/
CCC1Nc2ncnc(N3CCOCC3)c2N(Cc2ccc(OC)cc2)C1=O (stereo unspecified)	0%	?	10	3	10%	i
COc1ccccc1C(=O)NCCC(=O)NCC1CCCO1 (stereo unspecified)	0%	-9%	-3	0	0%	i
O=C(NCCc1ccccc1)C1CCN(S(=O)(=O)c2cccc3nsnc23)CC1	0%	17%	1	-20	-15%	-3%[57.5 µM]
COCCNC(=O)C(=O)NCC(c1cccnc1)N1CCN(c2ccccc2OC)CC1 (stereo unspecified)	/	-3%	-8	/	/	i
OC(COc1ccccc1)CN1CCN(CC(O)COc2ccccc2)CC1 (stereo unspecified)	0%	-10%	-22	-30	-16%	-21%
COc1cc(/C=N/NC(=O)c2ccc(Cl)cc2)ccc1OCC(=O)N1CC(C)OC(C)C1 (stereo unspecified)	0%	1%	-24	-54*	-7%	-17%
COc1ccccc1/C=C\C(=O)NCC(=O)N/N=C/c1cccc(OC)c1O	0%	?	-16	?	-74%	-7%
CCC(C)(C)n1nnnc1C(c1cccc(C#N)c1)N1CCN(c2cc(C)ccc2C)CC1 (stereo unspecified)	-1%	1%	-8	-60*	-21%	-17%[57.5 µM]
CCOc1ccccc1NC(=O)c1nc(S(=O)(=O)Cc2cccc(C)c2)ncc1Cl	0%	-38%	-23	-96*	-78%	-71%
COc1ccc(CCC(C)NC2CCCCCCC2)cc1 (stereo unspecified)	0%	-41%	-11	-67*	-35%	-16%
Cc1cc(C)c(C(O)c2ncc(-c3cccc4ccccc34)[nH]2)c(C)c1 (stereo unspecified)	/	/	-2	?	-13%	-76%
Cc1ccccc1Oc1ccc2c(c1)[C@@H]1C[C@H](N(C)C(=O)Nc3cc(Cl)cc(Cl)c3)[C@H]([C@H](C)O)C(=O)N1CC2	/	9%	6	-3	-31%	i
Cn1ccc2c(OCC(=O)NCc3ccc(F)cc3)cccc2c1=O	/	-8%	3	/	0%	i
Cc1ccc(NC(=O)CSc2cccc[n+]2[O-])c([N+](=O)[O-])c1	0%	7%	2	-21	2%	i
CC(/C=C/c1ccccc1F)=N\NC(=O)c1ccccc1	0%	5%	-4	5	3.2µM*	-4%
C1=Cc2ccccc2/C1=C\c1cc[cH-]c1.[Fe+2].c1cc[cH-]c1	/	/	/	/	6%	/

Bioassay records as filed in PubChem.
